Screening results as filed in PubChem BioAssay.
This is a sample that favours compounds with a hit; in the whole collection about 18% have one here.
DT40 TDP1 no CPT: qHTS for Inhibitors of human tyrosyl-DNA phosphodiesterase 1 (TDP1): qHTS in cells in absence of CPT; 420,000 compounds, 15% hits; AID 686978, 2013; Potency, µM (doses to about 46.2 µM), inactives show top-dose activity change, negative = growth inhibition, most hits filed as inhibitors; DT40 Tdp1-/- hTDP1 cells, no CPT, ATP luminescence, 48 h; also: potency is read from the fitted curve at half-maximal effect; % is scaled to controls: 0 for no effect and ±100 for the full control effect; nearly all actives have a fitted effect of over 55% in size
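Cells were dispensed at 400 per well, compounds added by pin tool, plates incubated ≥48 hr at 37 °C, then CellTiter-Glo added for 30 min at room temperature before luminescence reading. Line: DT40 Tdp1-/- complemented with hTDP1; camptothecin omitted.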
HepG2 viability: qHTS for Inhibitors of TGF-b: Cytotox Counterscreen. HepG2 CAGA-GFP viability, ATP luminescence, 18 h. Potency, µM (titrated, usually from 46.1 µM), for the others: at the top dose activity change, negative = cytotoxicity, hits mostly cytotoxic. 410,000 compounds, 0.76% hits. AID 588856, 2011; also: potency is read from the fitted curve at half-maximal effect
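HepG2 CAGA-GFP cells (1000/well, DMEM with 1% FBS) received compound, then TGF-beta at 500 pg/mL final, and were incubated 18 hours at 37 degrees C. Viability was read by CellTiter-Glo luminescence. Media-only wells were set as complete cell-killing and DMSO as no toxicity.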
TDP1 cell CPT: qHTS for Inhibitors of human tyrosyl-DNA phosphodiesterase 1 (TDP1): qHTS in cells in presence of CPT | 420,000 compounds, 12% hits | Potency, µM (doses to about 46.2 µM), without a hit: at the top dose activity change, negative = growth inhibition, actives largely listed as inhibitors | chicken DT40 Tdp1-/-;hTDP1 cells + 20 nM CPT, ATP luminescence, 48 h; also: potency is read from the fitted curve at half-maximal effect; % is scaled to controls: 0 for no effect and ±100 for the full control effect; nearly all actives have a fitted effect of over 55% in size
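Cell growth measured by CellTiter-Glo luminescence after a minimum 48 h, 37 C compound exposure with 20 nM CPT in Tdp1-knockout DT40 cells stably expressing hTDP1, seeded 400/well; qHTS titration format.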
TDP1 block: qHTS Assay for Inhibitors of Tyrosyl-DNA Phosphodiesterase (TDP1) | Tyrosyl-DNA phosphodiesterase 1 (Homo sapiens), Q9NUW8 | 350,000 compounds, 0.28% hits | AID 485290, 2010 | Potency, µM (series often up to 130 µM), for the others: at the top dose activity change, negative = inhibition, actives largely listed as inhibitors | recombinant TDP1, AlphaScreen DNA substrate cleavage; also: potency is read from the fitted curve at half-maximal effect; % is scaled to controls: 0 for no effect and ±100 for the full control effect; nearly all actives have a fitted effect of over 40% in size
Target sequence (Q9NUW8 whole entry, looked up): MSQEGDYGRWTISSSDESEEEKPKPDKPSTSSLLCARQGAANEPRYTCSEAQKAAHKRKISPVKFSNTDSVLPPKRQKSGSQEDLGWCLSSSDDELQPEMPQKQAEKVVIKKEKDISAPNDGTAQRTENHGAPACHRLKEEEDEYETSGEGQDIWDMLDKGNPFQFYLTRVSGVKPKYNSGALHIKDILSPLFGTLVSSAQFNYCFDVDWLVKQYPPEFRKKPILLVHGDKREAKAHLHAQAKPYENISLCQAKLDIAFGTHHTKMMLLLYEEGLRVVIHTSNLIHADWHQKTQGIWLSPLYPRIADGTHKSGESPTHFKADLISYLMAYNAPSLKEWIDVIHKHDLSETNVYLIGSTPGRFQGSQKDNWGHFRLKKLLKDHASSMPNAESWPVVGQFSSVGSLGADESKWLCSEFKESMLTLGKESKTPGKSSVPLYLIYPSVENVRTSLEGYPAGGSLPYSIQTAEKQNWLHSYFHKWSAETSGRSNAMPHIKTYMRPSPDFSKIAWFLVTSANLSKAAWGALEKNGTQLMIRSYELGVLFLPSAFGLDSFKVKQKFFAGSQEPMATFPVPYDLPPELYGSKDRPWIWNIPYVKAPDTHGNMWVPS
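Enzyme-compound mixtures sat 15 min at room temperature, followed by a 5 min reaction with 15 nM final substrate and 10 min with AlphaScreen beads. Recombinant human Tdp1 was used at 1 nM final.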
IL1B secr inh: qHTS for Inhibitors of Inflammasome Signaling: IL-1-beta AlphaLISA Primary Screen; THP-1 LPS/ATP IL-1B secretion, AlphaLISA, 16 h; stronger effect = lower value; activity change, % at 57.5 µM; 360,000 compounds, 4.7% hits; AID 743279, 2014; in the data active = activity change below about -50%; inconclusive = mostly about -30% to -49%; also: % is scaled to controls: 0 for no effect and ±100 for the full control effect
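THP-1 cells pretreated 1 hr with compounds (up to 57.5 uM final), then stimulated with LPS (250 ng/mL final) plus ATP (1.25 mM final); secreted IL-1B measured by AlphaLISA after 16 hr, decreased signal indicating inhibition.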
TGFb inhibitor: qHTS for Inhibitors of TGF-b; HepG2 CAGA-GFP TGF-b/SMAD3 reporter, GFP fluorescence, 18 h; TGF-beta stimulated, 500 pg/mL final; Potency, µM (highest dose often 46.1 µM), without a hit: at the highest dose activity, negative = inhibition, most hits filed as inhibitors; 410,000 compounds, 1.2% hits; AID 588855, 2011; also: potency is read from the fitted curve at half-maximal effect; % is scaled to controls: 0 for no effect and ±100 for the full control effect; nearly all actives have a fitted effect of over 65% in size
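HEPG2 CAGA-GFP reporter cells (1000/well, DMEM with 1% FBS) received compounds, then recombinant TGF-beta at 500 pg/mL final for 18 hours at 37 degrees C. Per-cell GFP summed per well was normalised to unstimulated and stimulated DMSO controls before curve fitting.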
Active calls of the source: *; i = inactive; ? = inconclusive; nt = no result shown; [ ] = another dose, or the depositor's remark. Unless noted, calls follow the shape of the dose curve; as a rule, active = well fitted curve in the direction sought with a large enough effect; inconclusive = small, poorly fitted or top-dose-only effect, or another doubt; inactive = no such curve, though single readings can be large; an effect the other way counts as inactive or inconclusive.

SMILES	DT40 TDP1 no CPT	HepG2 viability	TDP1 cell CPT	TDP1 block	IL1B secr inh	TGFb inhibitor
CC(C)(C)C(=O)c1c(N)[nH]c(C(=O)c2ccccc2)c1-c1ccc(C(F)(F)F)cc1	23µM*	nt	?	nt	2	nt
O=C(Nc1ccccc1Cl)c1ccccc1Cl	-4%	4%	1%	0%	-1	12%
COc1ccc(C)cc1NC(=O)CSc1nc2ccccc2nc1N1CCOCC1	23µM*	-5%	?	-8%	nt	29%
CCOc1ccc(-c2cn(-c3ccc(C)cc3)c(SCC(=O)Nc3ccc(C)cc3)n2)cc1	?	-1%	?	2%	nt	-20%
Cc1ccc(O)c(C2=Nc3ccccc3N=C(c3cccc(F)c3)C2)c1	nt	nt	nt	-1%[12.3 µM]	nt	nt
COc1ccc(CC(=O)N2CCc3cc(OC)c(OC)cc3C2COc2ccc(F)cc2)cc1 (configuration not stated)	16µM*	-33%	13µM*	10%	nt	-25%
Cc1ccc(N(CC(C)C)S(=O)(=O)c2nnc(NC(=O)c3cccs3)s2)cc1	23µM*	-32%	?	1%	nt	-10%
CCNC(=O)C1(C)CCCN(C(=O)c2cc(C)n(C(C)(C)C)n2)C1 (configuration not stated)	-25%	-3%	7.3µM*	nt	22	-15%
CCCCCCCCC(=O)N/N=C/c1ccccn1	?	-22%	18µM*	-2%	23	?
COc1ccc(-c2ccc(NS(=O)(=O)c3ccccc3Cl)cc2)nn1	18µM*	-5%	21µM*	5%	nt	9%
Cc1cc(/C=C/c2ccnc3ccccc23)ccc1N	20µM*	-21%	8.9µM*	nt	nt	?
CN1/C(=C\C=Nc2cc(S(=O)(=O)N3CCOCC3)ccc2N2CCOCC2)C(C)(C)c2ccccc21	21µM*	0%	?	0%	-6	-10%
COc1ccc(C(=O)N(CN2CCCC2=O)c2ccc(C)cc2)cc1	15µM*	-20%	?	4%	22	3%
COc1ccccc1N1CCN(C(=O)c2cc3c(=O)oc4ccccc4c3s2)CC1	-4%	1%	2%	9%	nt	-18%
COc1ccc(CNC(=O)c2ccc(N3CCCC3=O)cc2)cc1	-17%	-5%	6%	3%	-6	-7%
COc1ccccc1NC(=O)Nc1nc(C(N)C(C)C)cs1 (configuration not stated)	21µM*	-2%	?	nt	-27	?
CN(CC(=O)Nc1cccc(S(=O)(=O)N2CCCC2)c1)Cc1ccccc1	?	0%	-25%	2%	-4	-9%
O=S(=O)(/N=C(/Nc1cccnc1)c1ccccc1)c1ccc(F)cc1F	-40%	-16%	-11%	3%	9	?
CCN(Cc1ccccc1)c1nc2c(S(=O)(=O)c3ccccc3)nnn2c2ccc(Cl)cc12	?	1%	?	1%	nt	-2%
CCCCCCCCCC[n+]1cc(Br)cc(Br)c1	0.45µM*	22µM*	0.79µM*	nt	nt	?
COc1ccc(CCNC(=O)CSc2nc3ccsc3c(=O)n2CC2CCC(C(=O)O)CC2)cc1OC (configuration not stated)	8%	-2%	-1%	5%	33	1%
Cn1c(C(=O)N2CCN(c3ncccn3)CC2)cc2c(=O)n(C)c3ccccc3c21	21µM*	6%	?	2%	-9	16%
CC1(Oc2ccc(Cl)cc2)CCN(Cc2ccc(OC(F)(F)F)cc2)C1 (configuration not stated)	-11%	-19%	?	nt	-81*	-11%
O=C(c1cn(CCOc2ccccc2F)c2ccccc12)C1CCCCC1	16µM*	-5%	?	3%	nt	0%
COc1ccc(N2CCN(S(=O)(=O)c3ccc4c(c3)CCCC4)CC2)c([N+](=O)[O-])c1	23µM*	-1%	16µM*	8%	-62*	-27%
SMILES	DT40 TDP1 no CPT	HepG2 viability	TDP1 cell CPT	TDP1 block	IL1B secr inh	TGFb inhibitor
CC1CCC(NC(=O)CCNC(=O)c2ccc(Br)cc2)CC1 (configuration not stated)	-3%	-45%	0%	-4%	-5	?
COc1ccc(CNC(=O)c2ccc(-c3cnn(C)c3)c3ccoc23)cc1OC	?	-13%	-73%	nt	-22	-5%
O=C1CN(S(=O)(=O)c2ccccc2)CCN1	-6%	2%	12%	0%	-7	10%
CC1CCc2c(sc3nnn(Cc4ccc(F)cc4)c(=O)c23)C1 (configuration not stated)	26µM*	-20%	3.3µM*	-6%	nt	-1%
COc1cc(C(=O)CC2(O)C(=O)N(Cc3ccccc3Cl)c3ccccc32)cc(OC)c1OC (configuration not stated)	5.2µM*	-43%	5.8µM*	6%	nt	0%
C[C@H]1CN([C@@H](C)CO)C(=O)CCCn2nncc2CO[C@@H]1CN(C)C(=O)Nc1cccc2ccccc12	1%	-26%	9%	nt	10	-14%
Cc1cc(C)nc(/N=C(\N)Nc2ccc(S(=O)(=O)Nc3nccc(C)n3)cc2)n1	-2%	-7%	-14%	7%	32	1%
CCCNC(=O)/C(=C/c1cn(S(=O)(=O)N(C)C)c2ccccc12)NC(=O)c1ccc(OC)cc1	-3%	-1%	7%	0%	-14	0%
O=C1NC[C@H](Cc2ccccc2)N(CC2CCN(CCC34CC5CC(CC(C5)C3)C4)CC2)C1=O	?	-32%	21µM*	nt	-73*	-24%
COc1cc2ccccc2cc1C(=O)N1CCN(c2nc3c(F)cccc3s2)CC1	16µM*	16%	21µM*	0%	nt	19%
CCOc1ccc(CCNC(=O)Cn2ccc3cc(S(=O)(=O)N4CCCCCC4)ccc32)cc1	13µM*	-26%	21µM*	3%	nt	0%
CCOC(=O)c1c(C)oc2nc(C)nc(NCCc3ccc(S(N)(=O)=O)cc3)c12	15µM*	-19%	23µM*	6%	nt	6%
